PubChem BioAssay (NCATS)
Unmarked numbers belong to inactive results. Results filed as inconclusive are left out. Entries that show only a call come without a potency. The source made the active and inactive calls. Unless noted, calls follow the shape of the dose curve; as a rule, active = well fitted curve in the direction sought with a large enough effect; inconclusive = small, poorly fitted or top-dose-only effect, or another doubt; inactive = no such curve, though single readings can be large; an effect the other way counts as inactive or inconclusive.

What was measured:
[1] = Cell Viability qHTS for small molecule stabilizers of the endoplasmic reticulum resident proteome (AID 1508629); settings: cell viability counter-screen, 100 nM thapsigargin for final 4 h;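 also: human SH-SY5Y neuroblastoma cells carrying the GLuc-SERCaMP reporter; compound exposure about 46 h in total before the viability read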
[2] = Primary qHTS for small molecule stabilizers of the endoplasmic reticulum resident proteome: Secreted ER Calcium Modulated Protein (SERCaMP) assay (AID 1508630); settings: SH-SY5Y GLuc-SERCaMP (Gaussia luciferase released on ER calcium loss) secretion, thapsigargin, luminescence; series mostly up to 38.4 µM
How it was run: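 GLuc-SERCaMP-expressing SH-SY5Y cells, pretreated 16 h with compound, are challenged with thapsigargin to empty ER calcium stores; after 4 h, coelenterazine is added directly to the medium and luminescence is imaged.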

[3] = target: Cytochrome P450 1A2 (Homo sapiens) (UniProt P05177); test: p450-cyp1a2 (AID 410; calls by dose curve); settings: recombinant CYP1A2, luciferin-ME demethylation, luminescence; series mostly up to 57 µM
How it was run: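 Luminescent readout of luciferin formed from Luciferin-ME by human CYP1A2; data normalized against complete inhibition by 57 uM furafylline. Enzyme 20nM, substrate 100uM at Km, 100mM KPO4 buffer, 60 min reaction at room temperature.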

[4] = target: Glucocorticoid receptor (Homo sapiens) (UniProt P04150); test: GR-GFP Redistribution (AID 450;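 active = compounds whose dose series gives a full or clear partial fitted curve of increased nuclear translocation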; also: potency is read from the fitted curve at half-maximal effect); settings: U2OS GR-GFP nuclear translocation, laser cytometry, 2 h
[5] = target: Glucocorticoid receptor (Homo sapiens) (UniProt P04150); test: GR-EFC Redistribution (AID 451; calls by dose curve; also: potency is read from the fitted curve at half-maximal effect); settings: CHO-K1 GR-EFC translocation, beta-gal luminescence, 2 h
How it was run: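 CHO-K1 cells stably expressing nuclear-localized β-gal enzyme acceptor and GR fused C-terminally to the enzyme donor fragment; ligand-driven nuclear translocation restores β-gal by complementation. Compounds titrated up to 46 uM final, 2 h at 37 °C; luminescence read.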

[6] = target: Mitogen-activated protein kinase 10 (Mus musculus) (UniProt Q61831); test: JNK3 AlphaScreen Assay (AID 530; active = well fitted curve in either direction with a large enough effect, not every such curve was filed as active;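 also: kinase came from lysate of stimulated human HepG2 cells; signal reports phosphorylation of biotinylated GST-cJun 1-79 at Ser73 with 10 µM ATP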); settings: JNK3 lysate, c-Jun phosphorylation; series mostly up to 57.1 µM
How it was run: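 Inhibitors reduce antibody binding to phosphorylated biotin-cJun, lowering AlphaScreen luminescence. Lysates from HepG2 cells pre-activated by IL-1beta plus TNF-alpha supplied JNK3; compounds were titrated.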

[7] = target: Cytochrome P450 3A4 (Homo sapiens) (UniProt P08684); test: qHTS Assay for Activators of Cytochrome P450 3A4 (AID 885); settings: recombinant CYP3A4, Luciferin-PPXE luminescence, 60 min; series mostly up to 57.1 µM; also: nearly all actives have a fitted effect of over 65% in size
How it was run: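 Quantitative HTS format: compounds preincubated with 20nM human CYP3A4 and Luciferin-PPXE substrate at KM, reaction started by NADPH regeneration, stopped after 60 min, luciferase luminescence read 20 min later.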

[8] = target: Cytochrome P450 2D6 (Homo sapiens) (UniProt P10635); test: qHTS Assay for Inhibitors and Substrates of Cytochrome P450 2D6 (AID 891); settings: recombinant CYP2D6, luciferin-ME EGE luminescence; series mostly up to 57.1 µM; also: potency is read from the fitted curve at half-maximal effect; nearly all actives have a fitted effect of over 60% in size
How it was run: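 Human CYP2D6 (5 nM) with 30 uM Luciferin-ME EGE (at Km) in 100 mM KPO4, compound preincubated 10 min, then NADPH regeneration system for 60 min at room temperature. Luciferin read by luminescence; normalized to 1.43 uM quinidine.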

[9] = target: DNA dC->dU-editing enzyme APOBEC-3G (Homo sapiens) (UniProt Q9HC16); test: qHTS for inhibitors of Vif-A3G interactions: Validation (AID 588379); settings: Vif-A3G protein interaction assay; series mostly up to 46.1 µM
How it was run: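 HeLa cells stably expressing Vif and A3G-eYFP, 700 cells/well, incubated overnight at 37 deg C, then exposed to compound overnight at 37 deg C. Inhibition of Vif-mediated degradation read as increased yellow fluorescence (Ex 488/Em 500-530) by laser-scanning cytometry.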

Sequence of Glucocorticoid receptor (Homo sapiens) (P04150 whole entry, looked up, the tested form may be a part): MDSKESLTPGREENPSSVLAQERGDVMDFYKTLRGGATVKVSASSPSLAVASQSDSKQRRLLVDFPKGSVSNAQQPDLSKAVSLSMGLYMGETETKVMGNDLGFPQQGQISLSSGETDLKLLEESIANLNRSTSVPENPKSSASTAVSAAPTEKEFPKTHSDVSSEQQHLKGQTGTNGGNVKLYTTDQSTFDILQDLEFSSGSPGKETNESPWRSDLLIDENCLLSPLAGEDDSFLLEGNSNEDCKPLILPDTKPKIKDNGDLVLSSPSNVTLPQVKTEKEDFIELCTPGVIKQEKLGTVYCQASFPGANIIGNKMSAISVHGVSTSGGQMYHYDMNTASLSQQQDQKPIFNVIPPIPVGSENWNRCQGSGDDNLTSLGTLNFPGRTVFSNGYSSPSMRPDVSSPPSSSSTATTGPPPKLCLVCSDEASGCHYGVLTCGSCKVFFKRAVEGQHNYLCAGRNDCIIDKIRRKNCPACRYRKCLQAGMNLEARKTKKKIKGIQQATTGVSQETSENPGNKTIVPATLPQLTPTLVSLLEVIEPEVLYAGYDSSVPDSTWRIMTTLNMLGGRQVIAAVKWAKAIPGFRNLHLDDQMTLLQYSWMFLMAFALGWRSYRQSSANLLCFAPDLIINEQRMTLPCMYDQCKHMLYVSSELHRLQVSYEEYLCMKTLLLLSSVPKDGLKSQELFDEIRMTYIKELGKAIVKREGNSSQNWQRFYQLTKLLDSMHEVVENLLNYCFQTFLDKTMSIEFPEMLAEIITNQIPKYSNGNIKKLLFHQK
Sequence of Cytochrome P450 2D6 (Homo sapiens) (P10635 whole entry, looked up): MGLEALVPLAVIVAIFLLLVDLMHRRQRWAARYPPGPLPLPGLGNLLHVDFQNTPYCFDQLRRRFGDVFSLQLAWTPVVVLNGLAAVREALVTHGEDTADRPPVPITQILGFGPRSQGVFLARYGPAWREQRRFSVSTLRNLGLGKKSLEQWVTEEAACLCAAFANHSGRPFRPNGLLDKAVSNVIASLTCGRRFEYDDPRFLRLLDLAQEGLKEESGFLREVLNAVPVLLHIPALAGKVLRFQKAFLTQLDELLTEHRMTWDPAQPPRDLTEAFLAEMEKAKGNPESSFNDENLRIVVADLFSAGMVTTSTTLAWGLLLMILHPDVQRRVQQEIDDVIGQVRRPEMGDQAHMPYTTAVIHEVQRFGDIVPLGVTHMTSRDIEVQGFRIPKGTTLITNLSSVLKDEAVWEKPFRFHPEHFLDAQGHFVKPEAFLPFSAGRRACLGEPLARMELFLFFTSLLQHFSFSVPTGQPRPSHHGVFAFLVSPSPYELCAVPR
Sequence of DNA dC->dU-editing enzyme APOBEC-3G (Homo sapiens) (Q9HC16 whole entry, looked up): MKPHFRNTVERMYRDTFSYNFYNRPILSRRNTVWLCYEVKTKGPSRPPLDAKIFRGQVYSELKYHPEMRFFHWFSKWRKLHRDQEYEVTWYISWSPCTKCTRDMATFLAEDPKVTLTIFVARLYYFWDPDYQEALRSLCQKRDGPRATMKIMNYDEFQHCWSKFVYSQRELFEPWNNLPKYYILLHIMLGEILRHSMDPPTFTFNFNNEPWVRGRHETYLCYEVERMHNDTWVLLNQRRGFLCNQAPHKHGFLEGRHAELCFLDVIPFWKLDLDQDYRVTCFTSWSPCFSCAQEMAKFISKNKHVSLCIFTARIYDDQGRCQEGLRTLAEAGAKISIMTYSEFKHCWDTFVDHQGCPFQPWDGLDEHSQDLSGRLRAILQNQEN
Sequence of Cytochrome P450 3A4 (Homo sapiens) (P08684 whole entry, looked up): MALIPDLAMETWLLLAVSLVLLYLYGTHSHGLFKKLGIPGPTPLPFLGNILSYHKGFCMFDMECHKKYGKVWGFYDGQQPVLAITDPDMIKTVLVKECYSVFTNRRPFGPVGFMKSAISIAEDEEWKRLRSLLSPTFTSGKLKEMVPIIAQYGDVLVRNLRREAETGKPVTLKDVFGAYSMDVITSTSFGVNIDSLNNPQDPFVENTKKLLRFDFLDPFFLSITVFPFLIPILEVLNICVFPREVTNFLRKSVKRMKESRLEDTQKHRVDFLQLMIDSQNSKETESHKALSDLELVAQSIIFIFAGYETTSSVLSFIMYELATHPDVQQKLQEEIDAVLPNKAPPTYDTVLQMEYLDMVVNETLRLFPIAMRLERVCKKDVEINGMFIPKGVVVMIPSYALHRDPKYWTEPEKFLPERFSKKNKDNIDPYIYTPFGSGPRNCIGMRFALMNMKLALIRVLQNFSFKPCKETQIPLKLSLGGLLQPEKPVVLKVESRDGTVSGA
Sequence of Cytochrome P450 1A2 (Homo sapiens) (P05177 whole entry, looked up): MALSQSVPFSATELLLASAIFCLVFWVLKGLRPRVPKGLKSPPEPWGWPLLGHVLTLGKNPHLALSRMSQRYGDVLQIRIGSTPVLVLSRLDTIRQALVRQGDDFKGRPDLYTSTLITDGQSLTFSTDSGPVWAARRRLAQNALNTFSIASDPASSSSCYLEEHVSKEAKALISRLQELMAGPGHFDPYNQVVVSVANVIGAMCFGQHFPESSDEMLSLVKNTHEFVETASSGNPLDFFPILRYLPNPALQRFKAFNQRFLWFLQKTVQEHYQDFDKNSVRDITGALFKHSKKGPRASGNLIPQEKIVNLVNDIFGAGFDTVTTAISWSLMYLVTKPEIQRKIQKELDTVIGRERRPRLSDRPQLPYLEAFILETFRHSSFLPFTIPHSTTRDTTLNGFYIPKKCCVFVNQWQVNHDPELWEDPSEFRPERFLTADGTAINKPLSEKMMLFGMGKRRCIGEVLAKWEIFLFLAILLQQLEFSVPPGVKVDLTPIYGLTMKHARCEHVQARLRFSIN

CC(C)=CCCN1CCC(NC(=O)C(O)(c2ccccc2)C2CCCC2)CC1 (configuration not stated)
max response [1]: 3.9%

Clc1ccc(C2CC3CCC2N3)cn1 (configuration not stated)
Potency [2]: inactive

N#CC(C#N)=Cc1cc(O)c(O)c([N+](=O)[O-])c1
Potency [2]: inactive

O=C(O)/C=C/CO
Potency [2]: inactive

c1ccc([C@H]2CNCc3ccccc32)cc1
Potency [3]: inactive | Potency [4]: > 46 µM | Potency [5]: > 46 µM | outcome [6]: inactive | Potency [7]: inactive | Potency [8]: 5.01 µM (active) | Potency [9]: inactive | Potency [2]: inactive
